Assay results reported in PubChem BioAssay (NCATS).
Inconclusive results are not listed. A call without a number means that no potency is given here. Calls of active or inactive are those of the source. Calls follow the shape of the dose curve; as a rule, active = well fitted inhibition curve with a large enough effect; inconclusive = small, poorly fitted or top-dose-only effect; inactive = flat fitted curve, though single readings scatter.

How the values were obtained:
Assay in all cases: qHTS profiling for inhibitors of Plasmodium falciparum proliferation (AID 504749); also: nearly all actives have a fitted effect of over 60% in size
Conditions in all cases: P. falciparum in erythrocytes, SYBR Green DNA, 72 h; series mostly up to 28.7 µM
[1] = tested on: DFO2036
Outline: (§1)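 Quantitative HTS: compounds pinned into medium, infected erythrocytes added (0.3% parasitemia, 2.5% hematocrit), 72 h culture at 37 C under 5% CO2. Saponin/Triton lysis with SYBR Green I, overnight RT, then fluorescence read.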

[2] = tested on: DIV14
Outline: as §1

[3] = tested on: DIV17
Outline: as §1

[4] = tested on: DIV30
Outline: as §1

[5] = tested on: Dd2
Outline: as §1

[6] = tested on: ECU
Outline: as §1

[7] = tested on: FAB9
Outline: as §1

[8] = tested on: GB4
Outline: as §1

[9] = tested on: HB3
Outline: as §1

[10] = tested on: ICS
Outline: as §1

[11] = tested on: JCK
Outline: as §1

[12] = tested on: N140
Outline: as §1

[13] = tested on: P93_24
Outline: as §1

[14] = tested on: P94_40
Outline: as §1

[15] = tested on: PAD
Outline: as §1

[16] = tested on: PC15
Outline: as §1

[17] = tested on: PC26
Outline: as §1

[18] = tested on: PC49
Outline: as §1

[19] = tested on: SC27B
Outline: as §1

[20] = tested on: TAB109
Outline: as §1
Potency is read from the fitted curve at half-maximal effect.

Compound | Potency [1] | Potency [2] | Potency [3] | Potency [4] | Potency [5] | Potency [6] | Potency [7] | Potency [8] | Potency [9] | Potency [10] | Potency [11] | Potency [12] | Potency [13] | Potency [14] | Potency [15] | Potency [16] | Potency [17] | Potency [18] | Potency [19] | Potency [20]
CCCCC(CC)COC(=O)/C=C/c1ccc(OC)cc1 (stereo not drawn) | inactive | inactive | inactive | inactive | inactive | inactive | inactive | inactive | inactive | inactive | inactive | inactive | inactive | inactive | inactive | inactive | inactive | inactive | inactive | inactive
NS(=O)(=O)Cc1noc2ccccc12 | inactive | inactive | inactive | inactive | inactive | inactive | inactive | inactive | inactive | inactive | inactive | inactive | inactive | inactive | inactive | inactive | inactive | inactive | inactive | inactive
CC[C@H](c1ccc(O)cc1)[C@@H](CC)c1ccc(O)cc1 | inactive | inactive | inactive | inactive | inactive | inactive | inactive | inactive | inactive | inactive | inactive | inactive | inactive | inactive | inactive | inactive | inactive | inactive | inactive | inactive
COc1ccccc1N1CCN(CCCCNC(=O)c2ccc(-c3ccc(C(C)=O)cc3)cc2)CC1 | inactive | inactive | inactive | inactive | inactive | inactive | inactive | inactive | inactive | 14.1 µM (active) | inactive | inactive | inactive | inactive | inactive | inactive | inactive | inactive | inactive | inactive
CCc1oc2ccccc2c1C(=O)c1cc(I)c(O)c(I)c1 | inactive | inactive | inactive | inactive | inactive | inactive | inactive | inactive | inactive | inactive | inactive | inactive | inactive | inactive | inactive | inactive | inactive | inactive | inactive | inactive
NS(=O)(=O)c1cc(C(=O)O)cc(N2CCCC2)c1Oc1ccccc1 | inactive | inactive | inactive | inactive | inactive | inactive | inactive | inactive | inactive | inactive | inactive | inactive | inactive | inactive | inactive | inactive | inactive | inactive | inactive | inactive
COc1ccc(CN(CCN(C)C)c2ncccn2)cc1 | inactive | inactive | inactive | inactive | inactive | inactive | inactive | 9.53 µM (active) | inactive | inactive | inactive | inactive | 7.94 µM (active) | inactive | inactive | inactive | inactive | inactive | inactive | inactive
CC(=O)Nc1ccc(CC(=O)O)cc1 | inactive | inactive | inactive | inactive | inactive | inactive | inactive | inactive | inactive | inactive | inactive | inactive | inactive | inactive | inactive | inactive | inactive | inactive | inactive | inactive
NCCNC(=O)c1ccc(Cl)cn1 | inactive | inactive | inactive | inactive | inactive | inactive | inactive | inactive | inactive | inactive | inactive | inactive | inactive | inactive | inactive | inactive | inactive | inactive | inactive | inactive
COc1ccc(-c2cc(C(F)F)nn2-c2ccc(S(N)(=O)=O)cc2)cc1F | inactive | inactive | inactive | inactive | inactive | inactive | inactive | inactive | inactive | inactive | inactive | inactive | inactive | inactive | inactive | inactive | inactive | inactive | inactive | inactive
N=C(N)N1CCc2ccccc2C1 | inactive | inactive | inactive | inactive | inactive | inactive | inactive | inactive | inactive | inactive | inactive | inactive | inactive | inactive | inactive | inactive | inactive | inactive | inactive | inactive
Cc1cc(C)cc(OCC2CNC(=O)O2)c1 (stereo not drawn) | inactive | inactive | inactive | inactive | inactive | inactive | inactive | inactive | inactive | inactive | inactive | inactive | inactive | inactive | inactive | inactive | inactive | inactive | inactive | inactive
FC1(F)C(F)(F)C(F)(F)C2(F)C(F)(F)C(F)(F)C(F)(F)C(F)(F)C2(F)C1(F)F (stereo not drawn) | inactive | inactive | inactive | inactive | inactive | inactive | inactive | inactive | inactive | inactive | inactive | inactive | inactive | inactive | inactive | inactive | inactive | inactive | inactive | inactive
Cc1ccc(S(=O)(=O)NC(=O)NC2CCCC2)cc1 | inactive | inactive | inactive | inactive | inactive | inactive | inactive | inactive | inactive | inactive | inactive | inactive | inactive | inactive | inactive | inactive | inactive | inactive | inactive | inactive
CCCN(CCC)S(=O)(=O)c1ccc(C(=O)O)cc1 | inactive | inactive | inactive | inactive | inactive | inactive | inactive | inactive | inactive | inactive | inactive | inactive | inactive | inactive | inactive | inactive | inactive | inactive | inactive | inactive
CCc1oc2ccccc2c1C(=O)c1cc(Br)c(O)c(Br)c1 | inactive | inactive | inactive | inactive | inactive | inactive | inactive | inactive | inactive | inactive | inactive | inactive | inactive | inactive | inactive | inactive | inactive | inactive | inactive | inactive
O=S(=O)(O)c1ccc(O)cc1 | inactive | inactive | inactive | inactive | inactive | inactive | inactive | inactive | inactive | inactive | inactive | inactive | inactive | inactive | inactive | inactive | inactive | inactive | inactive | inactive
CCCCN=C(N)N=C(N)N | inactive | inactive | inactive | inactive | inactive | inactive | inactive | inactive | inactive | inactive | inactive | inactive | inactive | inactive | inactive | inactive | inactive | inactive | inactive | inactive
Cc1cc(NS(=O)(=O)c2ccc(N)cc2)nc(C)n1 | inactive | inactive | inactive | inactive | inactive | inactive | inactive | inactive | inactive | inactive | inactive | inactive | inactive | inactive | inactive | inactive | inactive | inactive | inactive | inactive
Nc1ccc(S(=O)(=O)NCc2ccccc2)cc1 | inactive | inactive | inactive | inactive | inactive | inactive | inactive | inactive | inactive | inactive | inactive | inactive | inactive | inactive | inactive | inactive | inactive | inactive | inactive | inactive
CCCCCCCCCCCCCC[N+](C)(C)Cc1ccccc1 | 7.94 µM (active) | 4.78 µM (active) | 4.78 µM (active) | 6.75 µM (active) | 10 µM (active) | 7.08 µM (active) | 5.62 µM (active) | 4.26 µM (active) | 8.91 µM (active) | 2.51 µM (active) | 11.2 µM (active) | 8.91 µM (active) | 7.94 µM (active) | 6.31 µM (active) | 11.2 µM (active) | 6.31 µM (active) | 5.36 µM (active) | 7.94 µM (active) | 7.94 µM (active) | 7.94 µM (active)
NC(=O)n1c(O)c(C(=O)c2cccs2)c2cc(Cl)ccc21 | inactive | inactive | inactive | inactive | inactive | inactive | inactive | inactive | inactive | inactive | inactive | inactive | inactive | inactive | inactive | inactive | inactive | inactive | inactive | inactive
Cc1c[nH]c2ccccc12 | inactive | inactive | inactive | inactive | inactive | inactive | inactive | inactive | inactive | inactive | inactive | inactive | inactive | inactive | inactive | inactive | inactive | inactive | inactive | inactive
COc1cc(C)nc(-n2nc(C)cc2OC)n1 | inactive | inactive | inactive | inactive | inactive | inactive | inactive | inactive | inactive | inactive | inactive | inactive | inactive | inactive | inactive | inactive | inactive | inactive | inactive | inactive
C#C[C@]1(O)CC[C@H]2[C@@H]3CCC4=CC(=O)CC[C@@H]4[C@H]3CC[C@@]21CC | inactive | inactive | inactive | inactive | inactive | inactive | inactive | inactive |  |  | inactive | inactive | inactive | inactive | inactive | inactive | inactive | inactive | inactive | inactive
